LASV entry inh – qHTS for Inhibitors of binding or entry into cells for Lassa Virus. actives 4.1% (n = 18,000). Lassa virus pseudotyped entry inhibition, cell-based qHTS. Potency, µM (top dose mostly 49.2 µM), actives largely listed as inhibitors
MARV entry inh – qHTS for Inhibitors of binding or entry into cells for Marburg Virus; Marburg virus pseudotype entry/binding inhibition, cell-based; Potency, µM (titrated, usually from 49.2 µM), usual class: inhibitors; actives 6.5% (n = 18,000); AID 720532, 2013
Large screens that a line does not name were inactive; ! = repeats disagree. An excerpt weighted towards active compounds, which were near 8.6% of everything screened. The call rests on the fitted dose curve; tested in HEK293 cells.

CCCCCC(=O)N1C[C@@H](O)[C@H](n2cc(COC(=O)c3ccccc3)nn2)C[C@H]1c1ccccc1	none
Oc1cc2c(cc1O)[C@@H]1c3ccc(O)c(O)c3OC[C@]1(O)C2	MARV entry inh 5.6µM
CN(CCO)C(=O)c1cn(C2CCN(Cc3ccc4ccccc4c3)CC2)nn1	none
CC(C)=CCN1C(=O)[C@]2(O[C@H](COc3ccccc3)CC3=CCCC32)c2c(Br)cccc21 (some centres undefined)	none
COCCC(=O)NCC1Cc2cc(Cl)cc(-c3ccc4[nH]ccc4c3)c2O1 (centres undefined)	LASV entry inh 7.1µM, MARV entry inh 7.1µM
COc1c(O)cc2c(=O)oc3c(OC)c(O)cc4c(=O)oc1c2c34	none
CN1CC[C@@]23CCCCC2C1Cc1ccc(O)cc13 (some centres undefined)	none
CC(C)Nc1oc(-c2ccccc2)nc1-c1ccc(C(F)(F)F)cc1	none
O=[N+]([O-])c1ccc(F)c([N+](=O)[O-])c1	none
CCOc1ccc2c(-c3ccnc(Nc4cc(OC)cc(C(F)(F)F)c4)n3)cnn2n1	MARV entry inh 6.3µM (no result: LASV entry inh)
O=C(CCCN1CCN(c2ccc(F)cc2)CC1)NC1c2ccccc2CSc2ccccc21 (centres undefined)	MARV entry inh 14µM
CCCCCC(=O)N1C[C@H](O)[C@@H](n2cc(COC(=O)c3ccccc3)nn2)C[C@H]1c1ccc(OC)cc1	MARV entry inh inconclusive
OC1(c2ccc(Cl)c(C(F)(F)F)c2)CCN(CCCC(c2ccc(F)cc2)c2ccc(F)cc2)CC1	LASV entry inh 11µM, MARV entry inh 2.8µM
CCN1C(=NCC(C)C)N[C@H](c2ccccc2)[C@H](C(=O)OC)[C@H]1C	LASV entry inh inconclusive
CCCCN(CCCC)Cc1cc(=O)oc2cc(C)cc(C)c12	none
CCOC(=O)C1=CC2(CC)CCCN3CCc4c(n1c1ccccc41)C32 (centres undefined)	LASV entry inh inconclusive
CCOC(=O)CN1C(=O)[C@@]2(CC(C)=CC[C@@H](COc3ccccc3)O2)c2ccccc21	none (no result: LASV entry inh)
CCN1C(=O)NC(c2cccc(F)c2)C(C(=O)OC)=C1C (centres undefined)	none
C[C@H](CO)NS(=O)(=O)c1cc(Cl)ccc1F	none
CN1CCN(CCCN2c3ccccc3Sc3ccc(S(=O)(=O)N(C)C)cc32)CC1	MARV entry inh inconclusive
COc1ccc(O[C@H]2C=C[C@@H](c3ccccc3)O[C@H]2COC(=O)CCC(C)=NO[C@H](C)c2cn([C@@H]3COC[C@@H]3O)nn2)cc1	none (no result: LASV entry inh)
C[n+]1ccc(/C=C/c2ccc3ccccc3c2)cc1	LASV entry inh 11µM, MARV entry inh inconclusive
O=C1Nc2ccccc2[C@@]12O[C@H](COc1ccccc1)CC1=C2CCC1	none
Clc1ccccc1CNCC1CCC(CNCc2ccccc2Cl)CC1 (centres undefined)	LASV entry inh 20µM, MARV entry inh 6.3µM
CC(C)[C@@H](OCc1ccccc1)[C@H](C)C=NOC[C@@H](O)COCc1ccco1	none
CC(=O)OC[C@H]1O[C@H](CC=NO[C@H](C)c2cn([C@@H]3COC[C@@H]3O)nn2)C=C[C@@H]1OC(C)=O	none
CC1=C(C(=O)OC(C)C)C(c2cccc([N+](=O)[O-])c2)C(C(=O)OC2CN(C(c3ccccc3)c3ccccc3)C2)=C(N)N1 (centres undefined)	none
CCN1C(=O)NC(c2cccs2)C(C(C)=O)=C1C (centres undefined)	MARV entry inh inconclusive
CCCNC(=O)OC[C@H]1O[C@H](CCON=C2[C@H]3CCn4c(=O)n(-c5ccccc5)c(=O)n4[C@@H]3[C@H](O)[C@@H]3O[C@H]23)C=C[C@H]1Oc1ccc(OC)cc1	none
O=c1n(CCCN2CCN(c3cccc(Cl)c3)CC2)nc2ccccn12	none
CCCCCCCCNS(=O)(=O)CCNCCc1ccccc1	none
Cc1ccc2[nH]nc(C(=O)N3CCOc4ccc(CN5CCc6sccc6C5)cc4C3)c2c1	MARV entry inh inconclusive
C=CC[C@@]1(c2ccc(OC)cc2)Oc2ccccc2C2=NCCN=C21	MARV entry inh inconclusive
O=S(=O)(NCCc1ccc(F)cc1)c1ccccc1Br	none
O=C1CCCC2=C1[C@H]1O[C@](CCCCN3C(=O)c4ccccc4C3=O)(Cc3c1ccc1ccccc31)O2	none
CNCC(=O)c1ccc(O)c(O)c1	MARV entry inh 16µM
CCOC(=O)C1CCCCN1C(=O)c1ccc(-n2cc(NC(=O)c3cccnc3)cn2)cc1 (centres undefined)	none
C[C@H]1C[C@H](C)C(=O)[C@@H]([C@H](O)CC2CC(=O)NC(=O)C2)C1	LASV entry inh 3.16µM, MARV entry inh inconclusive
O=c1oc2ccccc2c2c1[C@H]1O[C@](c3ccsc3)(Cc3ccccc31)O2	none
CCCCCCCCCCCCCCCC(=O)OC[C@H](O)[C@H]1OC(=O)C(O)=C1O	none
Cc1cccc2c(Nc3ccc4c(c3)OCO4)nc(CN3CCC(N4CCCCC4)CC3)nc12	LASV entry inh 22.4µM, MARV entry inh 10µM
C(=C\c1ccccc1)/CN1CCN(CCOC(c2ccccc2)c2ccccc2)CC1	LASV entry inh 32µM, MARV entry inh 8.9µM
CC(C)(C)c1ccc(C(=O)CCCN2CCC(OC(c3ccccc3)c3ccccc3)CC2)cc1	LASV entry inh 8.9µM
COC(=O)CC=C[C@@H](C)[C@H](NC(=O)OC)c1ccccc1Br	none
COc1ccc2c3c1O[C@H]1C(=O)CC[C@@]4(O)C(C2)N(CC2CC2)CCC314 (some centres undefined)	MARV entry inh inconclusive
COC(=O)CC=C1c2ccc(OC)cc2[C@@H](OC)[C@@H]1C	none (no result: LASV entry inh)
O=[S+]1([O-])C[C@@H](N2CCN(CCO)CC2)[C@@H](COCc2ccccc2)N1	none
O=C1Nc2ccccc2C2(CCN(CCc3ccc(C(F)(F)F)cc3)CC2)O1	LASV entry inh inconclusive, MARV entry inh 11µM
CO[C@H]1C[C@@H]2CC[C@@H](C)[C@@](O)(O2)C(=O)C(=O)N2CCCC[C@H]2C(=O)O[C@H](C(C)C[C@H]2CC[C@@H](O)[C@H](OC)C2)CC(=O)[C@H](C)/C=C(\C)[C@@H](O)[C@@H](OC)C(=O)[C@H](C)C[C@H](C)/C=C/C=C/C=C/1C (some centres undefined)	MARV entry inh inconclusive
COc1cccc([C@@H]2Oc3ccc(Br)cc3C[C@@H]2OC(=O)Nc2cc(OC)c(OC)c(OC)c2)c1	none
COc1ccc(CCN2CCC(Nc3nc4ccccc4n3Cc3ccc(F)cc3)CC2)cc1	LASV entry inh 32µM!, MARV entry inh 4µM
C[C@H]1[C@H]2CC[C@H]3[C@@H]4CC=C5C[C@@H](N(C)C)CC[C@]5(C)[C@H]4CC[C@]23CN1C	MARV entry inh 3.2µM
O=P12OCC=C[C@H](C[C@H](CC3C#C3)O1)O2	none (no result: LASV entry inh)
CC[C@@H](O)C(C[C@@H](C)N(C)C)(c1ccccc1)c1ccccc1	LASV entry inh inconclusive, MARV entry inh 13µM
CN1CCOC(c2ccccc2)c2ccccc2C1 (centres undefined)	LASV entry inh inconclusive, MARV entry inh 11µM!
N[C@H](Cc1ccc(O)cc1)C(=O)O	none
COC(=O)CC=C[C@@H](C)[C@@H](C=NOC[C@@H](C)[C@H](OCc1ccccc1)C(C)C)NS(=O)(=O)c1ccc(C)cc1	none (no result: LASV entry inh)
CN[C@@H]1CCc2[nH]c3ccc(C(N)=O)cc3c2C1	none
C#CCCCON=C1C[C@@H](O)[C@H](O)[C@H]2[C@@H]3C(=O)N(C4CCCCC4)C(=O)[C@@H]3CC[C@@H]12	none
CS(=O)(=O)Nc1ccc(-c2ccc3c(NC(=O)C4CC4)n[nH]c3c2)cc1	none
O=C(O)CN(CCOCCOCCN(CC(=O)O)CC(=O)O)CC(=O)O	none
C#C[C@@]1(OC(C)=O)CC[C@@H]2[C@@H]3CCC4=C[C@@H](OC(C)=O)CC[C@H]4[C@H]3CC[C@]21C	none
C[C@]12CC[C@H]3[C@@H](CC=C4C[C@@H](O)CC[C@@]43C)[C@@H]1CC[C@@H]2O	none
CN1C[C@H](C(=O)N[C@]2(C)O[C@@]3(O)C4CCCN4C(=O)[C@H](Cc4ccccc4)N3C2=O)C[C@@H]2c3cccc4[nH]cc(c34)C[C@H]21 (some centres undefined)	LASV entry inh inconclusive, MARV entry inh 13µM
Oc1ccc2c3c1O[C@H]1[C@@H](O)CC[C@@]4(O)[C@@H](C2)N(CC2CCC2)CC[C@]314	MARV entry inh inconclusive
CCc1ccc(S(=O)(=O)O)cc1	none
